The values below come from PubChem BioAssay (EPA / NIEHS).

Conditions in all cases: mRNA level, 48 h; actives raise or lower the signal
Read-out in test [1]: JUN Transcription Factor, JUN (gene 3725)
The test is described as follows: LTEA_HepaRG_JUN: Life Technologies and Expression Analysis (LTEA) Assay for JUN Transcription Factor using HepaRG (AID 2283513). The gist of the method:
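Differentiated HepaRG cells were exposed to chemicals for 48 h in serum-free induction medium, 8 concentrations from 100 uM in half-log steps, 0.5% DMSO vehicle, in duplicate. JUN mRNA was quantified by TaqMan qRT-PCR, normalized to ACTB, GAPDH, POLR2A.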

Read-out in test [2]: Lipase C (LIPC), LIPC (gene 3990)
The test can be described thus: LTEA_HepaRG_LIPC: Life Technologies and Expression Analysis (LTEA) Assay for Lipase C (LIPC) using HepaRG (AID 2283514). The gist of the method: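 Differentiated human HepaRG cells in serum-free induction medium were exposed in duplicate for 48 h to eight concentrations (top 100 uM, half-log steps, 0.5% DMSO). LIPC mRNA was quantified by TaqMan qRT-PCR, normalized to ACTB, GAPDH and POLR2A, with bidirectional fitting versus DMSO.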

Read-out in test [3]: Lipoprotein lipase (LPL), LPL (gene 4023)
The test can be described thus: LTEA_HepaRG_LPL: Life Technologies and Expression Analysis (LTEA) Assay for Lipoprotein lipase (LPL) using HepaRG (AID 2283515). In short, it runs like this: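 Differentiated human HepaRG cells in serum-free induction medium were exposed in duplicate for 48 h to eight half-log concentrations (top 100 uM) in 0.5% DMSO. LPL mRNA was quantified by TaqMan qRT-PCR, normalized to ACTB, GAPDH and POLR2A.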

Read-out in test [4]: MicroRNA 122 (MIR122), gene 406906
The test can be described thus: LTEA_HepaRG_MIR122: Life Technologies and Expression Analysis (LTEA) Assay for MicroRNA 122 (MIR122) using HepaRG (AID 2283516). Note: the transcript read is the microRNA miR-122. In short, it runs like this:
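Differentiated human HepaRG cells were exposed 48 h in serum-free induction medium to eight half-log concentrations (top 100 uM, 0.5% DMSO). Transcript level was measured by TaqMan qRT-PCR, normalized to ACTB, GAPDH and POLR2A, and fitted bidirectionally versus DMSO.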

Read-out in test [5]: matrix metalloproteinase-10 (MMP10), MMP10 (gene 4319)
The test is described as follows: LTEA_HepaRG_MMP10: Life Technologies and Expression Analysis (LTEA) Assay for matrix metalloproteinase-10 (MMP10) using HepaRG (AID 2283517). The gist of the method: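 HepaRG, collagen I, ~100,000 cells/well; serum-free induction medium; 48 h exposure, duplicate, 8-pt half-log to 100 uM, 0.5% DMSO. Readout: TaqMan qRT-PCR, normalized to ACTB/GAPDH/POLR2A; bidirectional fit vs DMSO.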

Read-out in a further test: MYC, MYC (gene 4609)
The test is described as follows: LTEA_HepaRG_MYC: Life Technologies and Expression Analysis (LTEA) Assay for MYC using HepaRG (AID 2283518). In short, it runs like this:
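Expression changes were scored by TaqMan qRT-PCR with ACTB, GAPDH and POLR2A normalization. Cultures in serum-free induction medium received duplicate 8-point concentration series, highest 100 uM, for 48 h; DMSO (0.5%) served as baseline.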

Read-out in test [6]: Paternally Expressed 10 (PEG10), PEG10 (gene 23089)
The test can be described thus: LTEA_HepaRG_PEG10: Life Technologies and Expression Analysis (LTEA) Assay for Paternally Expressed 10 (PEG10) using HepaRG (AID 2283520). The gist of the method:
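Differentiated HepaRG cells, plated 48 h then switched to serum-free induction medium, were exposed in duplicate for 48 h to eight half-log concentrations topping at 100 uM in 0.5% DMSO. PEG10 mRNA was quantified by TaqMan qRT-PCR, normalised to ACTB, GAPDH and POLR2A.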

Read-out in test [7]: Nuclear factor NF-kappa-B p105 subunit (Homo sapiens) (UniProt P19838)
The test is described as follows: LTEA_HepaRG_NFKB1: Life Technologies and Expression Analysis (LTEA) Assay for Nuclear Factor Kappa B Subunit 1 (NFKB1) using HepaRG (AID 2283521).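 Note: TaqMan qRT-PCR transcript normalised to ACTB GAPDH and POLR2A housekeeping genes.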 The gist of the method: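 Human HepaRG cells receive eight half-log concentrations, highest 100 uM, for 48 h. NFKB1 expression is then quantified by qRT-PCR and analysed for up- or down-regulation relative to 0.5% DMSO vehicle.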

Read-out in test [8]: Protein phosphatase 2A (PPP2R4), PTPA (gene 5524)
The test is described as follows: LTEA_HepaRG_PPP2R4: Life Technologies and Expression Analysis (LTEA) Assay for Protein phosphatase 2A (PPP2R4) using HepaRG (AID 2283522). The gist of the method: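 Differentiated HepaRG cells in serum-free induction medium were exposed in duplicate for 48 h to eight concentrations, top 100 uM with half-log dilutions, in 0.5% DMSO. PPP2R4 mRNA was quantified by TaqMan qRT-PCR, normalized to ACTB, GAPDH and POLR2A.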

Read-out in test [9]: Phosphatase and tensin (PTEN), PTEN (gene 5728)
The test can be described thus: LTEA_HepaRG_PTEN: Life Technologies and Expression Analysis (LTEA) Assay for Phosphatase and tensin (PTEN) using HepaRG (AID 2283523). In short, it runs like this:
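Differentiated human HepaRG cells, plated 48 h then switched to serum-free induction medium, were exposed in duplicate for 48 h to eight half-log concentrations up to 100 uM in 0.5% DMSO. PTEN mRNA measured by TaqMan qRT-PCR, normalized to ACTB/GAPDH/POLR2A, bidirectional fit versus DMSO.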

Read-out in test [10]: solute carrier (SLC22A1), SLC22A1 (gene 6580)
The test can be described thus: LTEA_HepaRG_SLC22A1: Life Technologies and Expression Analysis (LTEA) Assay for solute carrier (SLC22A1) using HepaRG (AID 2283524). The gist of the method: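 Human HepaRG cells were plated 48 h, switched to serum-free induction medium, then exposed in duplicate for 48 h to 8-point half-log series from 100 uM in 0.5% DMSO. SLC22A1 mRNA measured by qRT-PCR, normalized to ACTB/GAPDH/POLR2A, fitted bidirectionally versus DMSO.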

Read-out in test [11]: Pyruvate Dehydrogenase Kinase 4 (PDK4), PDK4 (gene 5166)
The test is described as follows: LTEA_HepaRG_PDK4: Life Technologies and Expression Analysis (LTEA) Assay for Pyruvate Dehydrogenase Kinase 4 (PDK4) using HepaRG (AID 2283525). The gist of the method: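 Differentiated human HepaRG cells, pre-cultured 48 h, were exposed in duplicate for 48 h in serum-free induction medium to eight half-log concentrations up to 100 uM in 0.5% DMSO. PDK4 mRNA was quantified by qRT-PCR, normalized to ACTB, GAPDH and POLR2A, bidirectional fitting versus DMSO.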

Read-out in test [12]: NAD(P)H dehydrogenase [quinone] 1 (NQO1), NQO1 (gene 1728)
The test can be described thus: LTEA_HepaRG_NQO1: Life Technologies and Expression Analysis (LTEA) Assay for NAD(P)H dehydrogenase [quinone] 1 (NQO1) using HepaRG (AID 2283526). The gist of the method:
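Differentiated HepaRG cells, plated 48 h and then switched to serum-free induction medium, were exposed in duplicate for 48 h to 8-point half-log concentrations up to 100 uM in 0.5% DMSO. mRNA measured by qRT-PCR, normalized to ACTB, GAPDH, POLR2A; bidirectional fit versus DMSO.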

Read-out in test [13]: Nuclear factor erythroid 2-related factor 2 (Homo sapiens) (UniProt Q16236)
The test is described as follows: LTEA_HepaRG_NFE2L2: Life Technologies and Expression Analysis (LTEA) Assay for Nuclear factor erythroid 2-related factor 2 (NFE2L2) Transcription Factor using HepaRG (AID 2283527).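 For outcome: TaqMan qRT-PCR transcript level normalised to ACTB GAPDH and POLR2A housekeeping genes.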 The gist of the method: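 Differentiated human HepaRG cells in serum-free induction medium were exposed for 48 h to eight concentrations (top 100 uM, half-log dilutions, 0.5% DMSO), in duplicate. NFE2L2 mRNA was quantified by TaqMan qRT-PCR, normalized to ACTB, GAPDH and POLR2A, with bidirectional fitting versus DMSO.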

Read-out in test [14]: succinate dehydrogenase complex iron sulfur subunit B (SDHB), SDHB (gene 6390)
The test is described as follows: LTEA_HepaRG_SDHB: Life Technologies and Expression Analysis (LTEA) Assay for succinate dehydrogenase complex iron sulfur subunit B (SDHB) using HepaRG (AID 2283528). The gist of the method: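 A human HepaRG culture in serum-free induction medium received test chemicals for 48 h over an eight-point range capped at 100 uM. SDHB expression change was quantified by qRT-PCR.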

Read-out in test [15]: Signal transducer and activator of transcription 3 (Homo sapiens) (UniProt P40763)
The test can be described thus: LTEA_HepaRG_STAT3: Life Technologies and Expression Analysis (LTEA) Assay for Signal transducer and activator of transcription (STAT3) using HepaRG (AID 2283529). In short, it runs like this: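 Differentiated human HepaRG cells in serum-free induction medium were exposed in duplicate for 48 h to eight half-log concentrations up to 100 uM in 0.5% DMSO. STAT3 mRNA was quantified by TaqMan qRT-PCR, normalized to ACTB, GAPDH and POLR2A, and fitted bidirectionally against DMSO.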

Read-out in test [16]: solute carrier (SLCO1B1), SLCO1B1 (gene 10599)
The test can be described thus: LTEA_HepaRG_SLCO1B1: Life Technologies and Expression Analysis (LTEA) Assay for solute carrier (SLCO1B1) using HepaRG (AID 2283530). In short, it runs like this: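 Human HepaRG cultures treated for 48 h with an eight-concentration half-log series topping at 100 uM; SLCO1B1 measured by qRT-PCR and fitted bidirectionally relative to DMSO.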

Read-out in test [17]: sulfotransferase 2A1 (SULT2A1), SULT2A1 (gene 6822)
The test can be described thus: LTEA_HepaRG_SULT2A1: Life Technologies and Expression Analysis (LTEA) Assay for sulfotransferase 2A1 (SULT2A1) using HepaRG (AID 2283531). In short, it runs like this: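 Gene-expression endpoint in a human liver cell line: SULT2A1 mRNA change after 48 h chemical treatment, curves fitted in both directions relative to 0.5% DMSO vehicle. Concentrations spanned eight half-log steps from 100 uM.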

Read-out in test [18]: Transforming Growth Factor (TGFA), TGFA (gene 7039)
The test is described as follows: LTEA_HepaRG_TGFA: Life Technologies and Expression Analysis (LTEA) Assay for Transforming Growth Factor (TGFA) using HepaRG (AID 2283532). In short, it runs like this:
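Differentiated human HepaRG cells, plated 48 h then switched to serum-free induction medium, were exposed in duplicate for 48 h to 8-point half-log series from 100 uM in 0.5% DMSO. TGFA mRNA measured by qRT-PCR, normalized to ACTB/GAPDH/POLR2A, bidirectional fit versus DMSO.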

Active and inactive are the calls of the source. Rule for the calls: active = hit-call score of the fitted dose curve at least 0.9, where 1 is the maximum; inactive = score below 0.9.

Sequence of Signal transducer and activator of transcription 3 (Homo sapiens) (P40763 whole entry, looked up): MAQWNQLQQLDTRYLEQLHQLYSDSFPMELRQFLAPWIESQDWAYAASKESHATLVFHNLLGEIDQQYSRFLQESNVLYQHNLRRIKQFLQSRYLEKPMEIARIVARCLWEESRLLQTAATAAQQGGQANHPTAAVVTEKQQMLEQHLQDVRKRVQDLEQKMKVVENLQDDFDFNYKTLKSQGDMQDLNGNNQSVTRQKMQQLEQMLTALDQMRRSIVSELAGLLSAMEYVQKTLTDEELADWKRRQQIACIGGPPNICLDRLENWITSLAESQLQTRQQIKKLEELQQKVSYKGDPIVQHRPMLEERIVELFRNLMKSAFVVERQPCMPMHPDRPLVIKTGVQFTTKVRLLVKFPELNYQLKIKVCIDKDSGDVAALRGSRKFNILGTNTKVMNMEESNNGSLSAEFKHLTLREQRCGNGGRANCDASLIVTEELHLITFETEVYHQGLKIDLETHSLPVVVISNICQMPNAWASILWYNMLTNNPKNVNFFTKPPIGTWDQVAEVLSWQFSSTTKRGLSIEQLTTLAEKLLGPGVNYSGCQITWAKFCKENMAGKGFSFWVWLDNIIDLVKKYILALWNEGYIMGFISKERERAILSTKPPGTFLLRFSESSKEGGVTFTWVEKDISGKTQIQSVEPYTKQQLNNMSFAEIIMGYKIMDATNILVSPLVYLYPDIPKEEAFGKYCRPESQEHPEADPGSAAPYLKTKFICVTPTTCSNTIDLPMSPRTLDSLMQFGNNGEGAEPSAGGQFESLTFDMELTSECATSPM
Sequence of Nuclear factor erythroid 2-related factor 2 (Homo sapiens) (Q16236 whole entry, looked up): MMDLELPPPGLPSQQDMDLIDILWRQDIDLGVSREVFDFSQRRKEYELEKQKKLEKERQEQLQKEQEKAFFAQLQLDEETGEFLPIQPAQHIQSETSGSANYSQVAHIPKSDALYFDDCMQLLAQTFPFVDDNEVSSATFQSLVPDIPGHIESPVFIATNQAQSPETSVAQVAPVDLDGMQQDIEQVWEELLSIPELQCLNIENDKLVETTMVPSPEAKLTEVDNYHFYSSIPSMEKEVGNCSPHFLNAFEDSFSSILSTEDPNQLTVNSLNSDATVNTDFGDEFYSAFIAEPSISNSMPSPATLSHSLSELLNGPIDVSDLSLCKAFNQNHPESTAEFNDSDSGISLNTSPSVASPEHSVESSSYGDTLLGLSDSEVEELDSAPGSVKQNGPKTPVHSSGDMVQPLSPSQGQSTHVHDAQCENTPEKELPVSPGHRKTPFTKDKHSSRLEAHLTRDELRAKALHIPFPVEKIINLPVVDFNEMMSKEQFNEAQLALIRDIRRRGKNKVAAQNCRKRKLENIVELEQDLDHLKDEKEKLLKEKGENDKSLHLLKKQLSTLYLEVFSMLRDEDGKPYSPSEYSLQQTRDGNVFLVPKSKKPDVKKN
Sequence of Nuclear factor NF-kappa-B p105 subunit (Homo sapiens) (P19838 whole entry, looked up): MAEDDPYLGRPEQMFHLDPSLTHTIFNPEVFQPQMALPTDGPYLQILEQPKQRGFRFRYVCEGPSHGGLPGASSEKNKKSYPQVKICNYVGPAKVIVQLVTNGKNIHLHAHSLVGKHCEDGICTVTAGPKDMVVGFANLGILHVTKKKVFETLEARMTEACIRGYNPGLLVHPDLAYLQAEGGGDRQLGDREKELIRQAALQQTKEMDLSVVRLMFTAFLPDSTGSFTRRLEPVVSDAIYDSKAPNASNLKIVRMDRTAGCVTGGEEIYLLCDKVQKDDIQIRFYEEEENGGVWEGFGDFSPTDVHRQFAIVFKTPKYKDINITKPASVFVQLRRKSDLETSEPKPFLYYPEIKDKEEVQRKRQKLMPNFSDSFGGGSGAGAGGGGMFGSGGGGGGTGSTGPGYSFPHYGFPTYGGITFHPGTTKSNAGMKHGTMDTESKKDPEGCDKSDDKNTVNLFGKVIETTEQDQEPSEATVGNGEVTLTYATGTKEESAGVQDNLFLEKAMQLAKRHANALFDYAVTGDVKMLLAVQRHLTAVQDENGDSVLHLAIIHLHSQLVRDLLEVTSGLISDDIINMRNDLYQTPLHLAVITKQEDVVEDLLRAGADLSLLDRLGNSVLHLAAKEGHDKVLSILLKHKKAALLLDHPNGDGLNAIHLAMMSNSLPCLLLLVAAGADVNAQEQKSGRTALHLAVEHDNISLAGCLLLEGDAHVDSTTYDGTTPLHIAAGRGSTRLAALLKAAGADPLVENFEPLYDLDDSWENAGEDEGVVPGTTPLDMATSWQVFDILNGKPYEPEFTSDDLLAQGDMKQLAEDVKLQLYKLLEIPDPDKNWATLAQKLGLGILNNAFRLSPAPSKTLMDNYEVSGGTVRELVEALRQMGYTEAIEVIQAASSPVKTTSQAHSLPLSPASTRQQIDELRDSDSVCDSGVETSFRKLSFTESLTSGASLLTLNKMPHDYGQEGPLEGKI

Take `C[C@](N)(Cc1ccc(O)c(O)c1)C(=O)O`: the outcome in test [1] was “inactive”; in test [2] it was “inactive”; in [3], “inactive”; in test [4] it was “inactive”; in test [5] it was “inactive”; in the test with MYC, MYC (gene 4609), “inactive”. The molecule was called inactive in [6], in test [7], in [8], in test [9], in [10] and in [11]. Also, the molecule was called inactive in [12], in [13], in [14], in [15], in [16] and in [17]. The result in test [18] was inactive.
With `Cn1c(=O)cc(Oc2ccc(F)cc2F)c2cnc(NCC(C)(C)O)nc21`, the molecule was called inactive in test [1], in test [2], in test [4], in [5], in test [6] and in test [8]. For the same molecule, the result in test [9], in test [10], in test [11], in test [12], in test [14] and in test [15] was inactive. Moreover, the molecule was classed as inactive in test [16], in test [17] and in test [18]. Moreover, the AC50 (as a rule, the concentration at which the activity in the assay is half-maximal) is 9.98 µM (active) in test [3]; 22.1 µM (active) in the test with MYC, MYC (gene 4609); 1.3 µM (active) in test [13].
As to `CC[C@H]1OC(=O)[C@H](C)[C@@H](O[C@H]2C[C@@](C)(OC)[C@@H](O)[C@H](C)O2)[C@H](C)[C@@H](O[C@@H]2O[C@H](C)C[C@H](N(C)C)[C@H]2O)[C@](C)(O)C[C@@H](C)C(=O)[C@H](C)[C@@H](O)[C@]1(C)O`, the outcome in [2] is “inactive”; in test [3], “inactive”; in [4], “inactive”; in test [5], “inactive”; with MYC, MYC (gene 4609), “inactive”; in test [6] it was “inactive”. In addition, the call in [7], in test [8], in [9], in [10], in [11] and in test [12] was inactive. For the same molecule, the result in test [13], in test [14], in test [15], in test [16], in test [17] and in test [18] was inactive.
With `CC1=CC(=O)CC(C)(C)C1`, the outcome in [1] is “inactive”; in test [2], “inactive”; in test [3], “inactive”; in [4] it was “inactive”; in [5], “inactive”; in the test with MYC, MYC (gene 4609) it was “inactive”. Further, the call in test [6], in [8], in test [9], in test [10], in [11] and in test [12] was inactive. Besides, the molecule was called inactive in [13], in test [14], in test [15], in test [16] and in test [18].
